Measurements taken from PubChem BioAssay (NCI).
Compounds without any hit were thinned out: in the full panel of roughly 79,000, 15% have a hit. The source made the active and inactive calls. Rule as the data show it: active = growth inhibition above about 70%; inactive = the rest.

Columns and labels:
[1] = NCI Yeast Anticancer Drug Screen. Data for the rad50 strain (AID 155);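 also: 0% = growth of vehicle-only cultures of the same strain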; details: S. cerevisiae rad50 strain growth inhibition; at 50.0 µM; stronger effect = higher value
In short: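 Genetically altered yeast (DNA repair pathway); compound treatment; growth inhibition vs vehicle ctrl.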

[2] = NCI Yeast Anticancer Drug Screen. Data for the mec2-1 strain (AID 157); details: S. cerevisiae mec2-1 strain, at 50.0 µM, stronger effect = higher value
In short: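 Compounds were applied to mec2-1 yeast cells. Their growth was then compared with that of vehicle-treated cultures to give growth inhibition.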

[3] = NCI Yeast Anticancer Drug Screen. Data for the sgs1 mgt1 strain (AID 161);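 also: 0% = growth of cultures given vehicle only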; details: S. cerevisiae sgs1 mgt1 strain, at 50.0 µM, stronger effect = higher value
In short: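 This yeast growth screen uses a strain with defined DNA-repair lesions; compound-treated growth is compared with vehicle-treated growth.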

[4] = NCI Yeast Anticancer Drug Screen. Data for the cln2 rad14 strain (AID 165);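 also: 0% = growth equal to vehicle treated cultures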; details: S. cerevisiae cln2 rad14 strain, at 50.0 µM, stronger effect = higher value
In short: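 Strain: cln2 rad14 yeast, altered in cell cycle control and DNA damage repair. Read-out: growth inhibition vs vehicle.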

[5] = NCI Yeast Anticancer Drug Screen. Data for the bub3 strain (AID 167); details: S. cerevisiae bub3 mutant strain, at 50.0 µM, stronger effect = higher value
In short: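 Yeast carrying a defined mutation is treated with each compound, and growth is compared with that of vehicle-exposed cells to give inhibition.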

[6] = NCI Yeast Anticancer Drug Screen. Data for the mlh1 rad18 strain (AID 175); details: S. cerevisiae mlh1 rad18 strain growth inhibition; at 50.0 µM; stronger effect = higher value
In short: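 A repair-deficient yeast strain is exposed to test compound, and growth is scored relative to vehicle-treated controls.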

Measured: growth inhibition

COC(=O)/C=C(\C)CC(O)/C=C(\C)CCC=C(C)C (stereo not drawn)
inactive: [1] 21.1% | [2] 49.1% | [4] 12.8% | [5] 60.5% | [6] -23.1%
active: [3] 75.1%

NC(=O)c1ccccc1[N+](=O)[O-]
inactive: [1] 3.75% | [2] -7% | [3] -16.4% | [4] 6.4% | [5] -16.1% | [6] -6.5%

Cc1ccc(S(=O)(=O)NNC(=O)c2ccc[nH]2)cc1
inactive: [1] -1.5% | [2] -24.2% | [3] -7.85% | [4] 7.65% | [5] 9.9% | [6] 6.35%
